High-throughput results: PubChem, National Center for Advancing Translational Sciences (NCATS)
FLuc counter – qHTS profiling assay for firefly luciferase inhibitor/activator using purifed enzyme and Km concentrations of substrates (counterscreen for miR-21 project) | purified FLuc, Km substrates, luminescence inhibition | Potency, µM (titrated, usually from 57.5 µM), for the others: at the highest dose activity change, negative = inhibition, most hits filed as inhibitors | hit rate 6.9% among 360,000 | AID 588342, 2011;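 also: plate controls were vehicle for no effect and reference inhibitor for full effect; nearly all actives have a fitted effect of over 55% in size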
Target sequence (P08659 whole entry, looked up): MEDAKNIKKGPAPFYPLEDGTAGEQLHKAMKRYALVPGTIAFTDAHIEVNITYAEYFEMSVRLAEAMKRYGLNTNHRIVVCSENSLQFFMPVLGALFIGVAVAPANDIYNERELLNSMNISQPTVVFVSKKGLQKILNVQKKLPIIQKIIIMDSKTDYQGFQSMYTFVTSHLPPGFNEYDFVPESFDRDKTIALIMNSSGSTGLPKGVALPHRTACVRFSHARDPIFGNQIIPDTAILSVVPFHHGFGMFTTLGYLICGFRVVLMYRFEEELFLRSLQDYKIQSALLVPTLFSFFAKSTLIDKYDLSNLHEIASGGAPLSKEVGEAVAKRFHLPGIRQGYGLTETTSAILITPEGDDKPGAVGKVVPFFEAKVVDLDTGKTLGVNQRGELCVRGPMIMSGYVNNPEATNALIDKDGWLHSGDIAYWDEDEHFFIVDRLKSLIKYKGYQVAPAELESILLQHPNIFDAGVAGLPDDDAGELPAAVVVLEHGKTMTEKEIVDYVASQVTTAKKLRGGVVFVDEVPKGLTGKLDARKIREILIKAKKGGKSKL
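Biochemical qHTS of compounds, final roughly 60 µM downward over six points, against 10 nM purified firefly luciferase using Km concentrations of substrates (10 uM D-luciferin, 10 uM ATP) in Tris acetate pH 7.5 buffer; luminescence output.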
SMN2 splice up – qHTS Assay for Enhancers of SMN2 Splice Variant Expression | Potency, µM (top dose mostly 46.1 µM), for the others: at the top dose activity change, positive = activation, hits mostly activators | hit rate 2.8% among 210,000 | HEK293 SMN2-luciferase splicing reporter, luminescence, 30-36 h | AID 1458, 2008; also: % of control where 0% means no effect; nearly all actives have a fitted effect of over 55% in size
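HEK293 cells carry an SMN2 […]–luciferase reporter in which exon 7 inclusion puts luciferase in frame. Cells were plated 10-12 h before compound addition, then incubated 30-36 h at 37C. ONE-Glo luminescence was read; sodium butyrate at 4.5 mM final served as control.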
NPC1 promoter act – qHTS Assay for NPC1 Promoter Activators; Huh7 NPC1 promoter luciferase reporter, 24 h; Potency, µM (series often up to 9.22 µM), for inactives: top-dose activation, usual class: activators; hit rate 2.4% among 320,000; also: % of control where 0% means no effect; nearly all actives have a fitted effect of over 60% in size
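Huh7 cells stably carrying NPC1 promoter–luciferase, plated in Opti-MEM with 10% FBS for 2 h, were exposed to compound in DMSO for 24 h at 37 °C; luciferase reagent was added for 10 min and luminescence read.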
ELG1 genotoxic – qHTS screen for small molecules that induce genotoxicity in human embryonic kidney (HEK293T) cells expressing luciferase-tagged ELG1; HEK293T ELG1-luciferase reporter, luminescence, 16 h; Potency, µM (series often up to 46 µM), inactives show at the top dose activity change, positive = activation, actives largely listed as activators; hit rate 1.3% among 330,000; AID 504466, 2011; also: % of control where 0% means no effect; nearly all actives have a fitted effect of over 60% in size
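16 hr compound incubation (37 °C, 5% CO2) of HEK293T cells carrying luciferase-tagged ELG1; luciferase then measured by ONE-Glo luminescence after 30 min at RT.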
KinaseGlo FLuc – Counterscreen for Luciferase (Kinase-Glo TM) Inhibition; Luciferin 4-monooxygenase (Photuris pensylvanica), Q27757; Kinase-Glo luciferase, ATP luminescence, 8 min; Potency, µM (top dose mostly 38.3 µM), for inactives: top-dose activity change, negative = inhibition, most hits filed as inhibitors; hit rate 0.28% among 200,000; also: % is scaled to controls: 0 for no effect and ±100 for the full control effect; nearly all actives have a fitted effect of over 60% in size
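Recombinant Kinase-Glo luciferase, 10 uM ATP (linear range), luciferin; imidazole pH 7.2 / KCl / MgCl2 / Tween / BSA buffer; 8 min RT; luminescence.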
Rab9 promoter act – qHTS Assay for Rab9 Promoter Activators; hit rate 2.8% among 320,000; Potency, µM (top dose mostly 9.22 µM), for inactives: top-dose activation, negative = inhibition, usual class: activators; Huh7 Rab9 promoter-luciferase reporter, luminescence, 24 h; also: % of control where 0% means no effect; nearly all actives have a fitted effect of over 60% in size
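Steps: seed 1500 Huh7 Rab9-luc cells per well, rest 2 h at 37 °C; add compound in DMSO; incubate 24 h; add luciferase reagent, 10 min ambient; read luminescence.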
* hit, by the source's call; [ ] = another dose, or the depositor's remark. A selection: hits, their analogues and other compounds. The true share with any hit is near 7.5%. Calls follow the shape of the dose curve; as a rule, active = well fitted curve in the direction sought with a large enough effect; inconclusive = small, poorly fitted or top-dose-only effect, or another doubt; inactive = no such curve, though single readings can be large; an effect the other way counts as inactive or inconclusive. Potency is read from the fitted curve at half-maximal effect.

Results for Cc1ccc(C)c(NC(=O)CSc2nc(=O)n(Cc3ccccn3)c3c2CCC3)c1 ?
FLuc counter: 5%

Results for CCCOc1cccc(C(=O)Nc2ccc(-c3nc4ccccc4s3)c(Cl)c2)c1 ?
FLuc counter: -9%; SMN2 splice up: 11%

Results for C=CCC(C)(O)c1ccc(OC)cc1 (stereo unspecified) ?
SMN2 splice up: -2%; KinaseGlo FLuc: -1%

Results for CCc1ccc(CNC(=O)c2cnc3sc(N4CCCCCC4)nn3c2=O)cc1 ?
FLuc counter: -1%

What do the screens show for `O=c1oc(Nc2ccc(F)cc2)nc2ccccc12`?
FLuc counter: 13µM*; SMN2 splice up: 0%; NPC1 promoter act: 2.2µM*; ELG1 genotoxic: inconclusive; KinaseGlo FLuc: -8%; Rab9 promoter act: 2.5µM*

What do the screens show for `COc1cccc(/C=N/NC(=O)c2cc3c(OC)c(OC)ccc3[nH]2)c1OC`?
FLuc counter: 11µM*; SMN2 splice up: inconclusive; NPC1 promoter act: -16%; ELG1 genotoxic: 4%; KinaseGlo FLuc: 0%; Rab9 promoter act: -12%

Results for COc1ccc(C(=O)C2CCN(C(=O)Nc3ccc(C)cc3)CC2)cc1 ?
FLuc counter: 4.8µM*; NPC1 promoter act: 10%; ELG1 genotoxic: -10%; Rab9 promoter act: 14%

What do the screens show for `Cc1ccc(NCc2ccc(C)s2)cc1`?
FLuc counter: 21µM*; NPC1 promoter act: 18%; ELG1 genotoxic: 13%; Rab9 promoter act: 18%

Results for C=CCn1c(C)cc(C(=O)CSc2nc(N)cc(N)n2)c1C ?
FLuc counter: 21µM*; SMN2 splice up: -1%; NPC1 promoter act: 1%; ELG1 genotoxic: 3%; KinaseGlo FLuc: -2%; Rab9 promoter act: 21%

What do the screens show for `Cc1ccc(NC(=O)c2cc(C)nc3c2c(C)nn3-c2cccc(Cl)c2C)c(C)c1`?
FLuc counter: 4%

Results for CC1=C(C(=O)OC2CCCC(C)C2)C(c2ccccc2)NC(=O)N1 (stereo unspecified) ?
FLuc counter: 1%; NPC1 promoter act: -12%; ELG1 genotoxic: -4%; Rab9 promoter act: 1µM*

What do the screens show for `Cc1cc(SCC(=O)N/N=C/c2ccc(O)c(O)c2)c(C)cc1Br`?
FLuc counter: 6%; SMN2 splice up: 18%; NPC1 promoter act: -7%; ELG1 genotoxic: -9%; KinaseGlo FLuc: -2%; Rab9 promoter act: 1%

What do the screens show for `CCc1cccc(NC(=O)CNS(=O)(=O)c2ccc3nc(C)sc3c2)c1`?
FLuc counter: -12%; SMN2 splice up: -7%

How did CCOc1ccc(NC(=O)C(C)Sc2nnc3cc(C)c4ccccc4n23)cc1 (stereo unspecified) do in these assays?
FLuc counter: 2%

What do the screens show for `Clc1ccccc1-c1csc(Nc2cccnc2)n1`?
FLuc counter: inconclusive; NPC1 promoter act: 2.8µM*; ELG1 genotoxic: 8%; Rab9 promoter act: inconclusive

How did COC(=O)C1(C(C)=O)CC2=CC[C@@H]3C(=O)N(c4ccccc4)C(=O)[C@@H]3[C@@H]2Cc2ccccc2[C@@H]1C[N+](=O)[O-] (stereo partly specified) do in these assays?
SMN2 splice up: 6%; KinaseGlo FLuc: -5%
